In article PMC4336329 (PLoS ONE, 2015):
The campaign covered roughly 310,000 compounds. About 14,000 (4.5%) showed an effect of 50% or more. Effects have a minus sign here. This is one part of a sample in which strong results are shown more often than they occur.

Target: human ether-à-go-go-related gene (hERG) potassium channel (human, UniProt Q12809)
Test: primary screen, population patch clamp on CHO cells stably expressing hERG; higher = less effect of the substance
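Also: peak tail current of the secondary pulse compared with the same well before compound.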

human ether-à-go-go-related gene (hERG) potassium channel, sequence (Q12809 whole entry, looked up): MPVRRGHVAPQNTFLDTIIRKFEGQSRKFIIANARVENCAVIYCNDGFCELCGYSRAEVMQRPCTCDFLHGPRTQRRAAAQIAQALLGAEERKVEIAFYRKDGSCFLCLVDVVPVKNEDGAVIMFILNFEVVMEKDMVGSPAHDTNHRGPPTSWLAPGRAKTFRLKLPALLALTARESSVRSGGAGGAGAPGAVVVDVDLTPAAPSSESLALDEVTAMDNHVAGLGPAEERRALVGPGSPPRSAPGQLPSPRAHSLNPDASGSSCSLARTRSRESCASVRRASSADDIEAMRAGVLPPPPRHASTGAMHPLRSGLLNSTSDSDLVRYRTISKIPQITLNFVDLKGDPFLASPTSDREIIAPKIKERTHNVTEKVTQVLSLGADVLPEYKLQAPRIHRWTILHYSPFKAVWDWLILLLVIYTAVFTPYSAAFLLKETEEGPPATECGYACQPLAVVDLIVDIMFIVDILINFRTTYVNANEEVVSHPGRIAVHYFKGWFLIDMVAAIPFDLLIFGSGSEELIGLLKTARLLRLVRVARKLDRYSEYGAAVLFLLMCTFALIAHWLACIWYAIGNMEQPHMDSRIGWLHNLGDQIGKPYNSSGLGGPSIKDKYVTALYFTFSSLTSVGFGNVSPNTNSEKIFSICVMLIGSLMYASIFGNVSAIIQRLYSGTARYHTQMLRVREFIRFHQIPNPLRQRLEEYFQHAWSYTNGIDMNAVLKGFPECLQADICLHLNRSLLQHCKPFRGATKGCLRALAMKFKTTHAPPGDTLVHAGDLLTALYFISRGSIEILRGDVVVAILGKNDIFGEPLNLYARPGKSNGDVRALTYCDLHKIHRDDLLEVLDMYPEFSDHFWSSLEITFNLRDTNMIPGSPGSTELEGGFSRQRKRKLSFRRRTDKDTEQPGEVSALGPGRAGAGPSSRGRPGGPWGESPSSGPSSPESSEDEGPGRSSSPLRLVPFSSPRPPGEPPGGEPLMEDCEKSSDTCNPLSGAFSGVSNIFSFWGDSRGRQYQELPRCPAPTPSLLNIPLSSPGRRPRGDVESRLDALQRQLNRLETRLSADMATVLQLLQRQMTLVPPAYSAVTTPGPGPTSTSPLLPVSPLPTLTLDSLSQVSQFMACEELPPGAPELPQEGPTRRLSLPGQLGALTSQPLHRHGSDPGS

| SMILES | hERG current change (%, negative = inhibition) at 10uM [%] |
| --- | --- |
| CC(C)N1CCc2c(sc(NC(=O)c3ccc(C(=O)c4ccccc4)cc3)c2C(N)=O)C1.Cl | -38.2 |
| CCC(C)n1c(-c2cccc(S(=O)(=O)N(CC)CC)c2)n[nH]c1=S (centres unmarked) | 26.6 |
| O=C(CSc1nc(-c2ccc(F)cc2)cs1)N1CCOCC1 | -25.4 |
| Cc1nc(SCC(=O)NC2CCCC2)c2c(C)c(C)sc2n1 | -4.48 |
| COc1ccccc1C(=O)NCC(=O)N=Nc1c(O)n(C(C)C)c2ccccc12 | -7.32 |
| O=C(O)CCCn1cc(NC(=O)COc2ccc(F)cc2)cn1 | 16.5 |
| C/C(=N/NC(=O)c1cc(-c2ccccc2)nc2c(Cl)cccc12)c1cccnc1 | 26.1 |
| O=C(O)CCCN=C1NC2(CCCC2)Cc2ccccc21 | -39.6 |
| CCn1cc(CN2CCC(n3nccc3NC(=O)CCCc3ccccc3)CC2)cn1 | -27.3 |
| Cc1ccccc1OCC(=O)Nc1cc(Cl)ccc1Oc1ccccc1 | 0.121 |
| O=C(C[n+]1ccccc1)N/N=C/c1ccc(C(=O)O)cc1.[Cl-] | 0.121 |
| CC1CCCC(C)N1CCNC(=O)CCn1nc(-c2ccccc2)ccc1=O (centres unmarked) | -46.8 |
| CC1CC(C)CN(S(=O)(=O)c2ccc3c(c2)oc(=O)n3CC(=O)NCc2cccnc2)C1 (centres unmarked) | -17.2 |
| O=C(CSc1ccc(Cl)cc1)N1CCN(c2ccc(Cl)cc2[N+](=O)[O-])CC1 | -61.5 |
| COc1ccccc1N1CCN(C2CCN(C(=O)COc3cccc(C)c3)CC2)CC1.O=C(O)C(=O)O | -67.8 |
| COc1ccc(CNC(=O)CSc2nc3c(oc4ccccc43)c(=O)n2CC2CCCO2)cc1 (centres unmarked) | -60.6 |
| CC1(c2ccc(OC(F)F)cc2)NC(=O)N(CC(=O)Nc2cccc(F)c2)C1=O (centres unmarked) | 2.79 |
| COc1ccc(CCNC(=O)c2ccc(-c3cccc([N+](=O)[O-])c3)o2)cc1OC | -26.7 |
| COc1ccc(C[C@H]2CN3C(=NC[C@H]3Cc3ccccc3)N2CCNC(=O)CCC2CCCCC2)cc1 | -71.9 |
| O=C(NCCOc1ccccc1)c1cncc(Br)c1 | -26.8 |
| COc1cc(OC)c2ccc(=O)oc2c1C(CC(=O)N1CCOCC1)c1ccc2c(c1)OCO2 (centres unmarked) | -0.731 |

| SMILES | hERG current change (%, negative = inhibition) at 10uM [%] |
| --- | --- |
| CN(C)C(=O)c1ccccc1Sc1cc(Cl)ccc1Cl | -14.5 |
| COc1ccc(C(CCNCc2ccc(N(C)C)cc2)C(C)C)cc1 (centres unmarked) | -40.5 |
| COc1ccc(/C=C2\S/C(=N/S(=O)(=O)c3cccs3)NC2=O)cc1 | 8.45 |
| COc1ccc(-c2nc(C#N)c(N3CCC(C(N)=O)CC3)o2)cc1 | -15.6 |
| Cc1ccc(S(=O)(=O)Oc2cccc(N3C(=O)C4CC=CCC4C3=O)c2)cc1 (centres unmarked) | -17.3 |
| CCOc1ccc(Nc2nc(N)nc(CSC(=S)N3CCOCC3)n2)cc1 | -2 |
| O=c1cc(CSc2nnc(-c3cccs3)n2Cc2ccccc2)nc2sc3ccccc3n12 | -53.5 |
| Cc1ccc(S(=O)(=O)n2[nH]c(=O)cc2NC(=O)c2cccs2)cc1 | -0.667 |
| CC(NC(=O)c1cc(S(=O)(=O)N2CCOCC2)ccc1F)c1ccc(-n2ccnc2)cc1 (centres unmarked) | -72.2 |
| O=C(CSc1nc(=O)n(CCN2CCOCC2)c2c1CCCC2)Nc1ccc([N+](=O)[O-])cc1 | -67.6 |
| Cl.Clc1ccccc1CN1CCN(/N=C/c2ccncc2)CC1 | -24.3 |
| COCCN(Cc1cc2cc3c(cc2nc1Cl)OCO3)C(=O)Nc1ccc(F)cc1 | -30 |
| Cc1ccc(S(=O)(=O)/C(C#N)=C/c2c(N3CCCCC3)nc3ccccn3c2=O)cc1 | -29.9 |
| CCOc1cc(NC(=O)c2ccco2)c(OCC)cc1NC(=O)COc1ccccc1C | 26.4 |
| CC(OC(=O)c1ccc(F)c(S(=O)(=O)N2CCOCC2)c1)C(=O)NCC1CCCCC1 (centres unmarked) | 1.84 |
| CCCCCCNC(=O)c1c(O)c2ccccc2[nH]c1=O | 19.9 |
| CN(C)c1ccc(-c2nc3ccccc3n2C)cc1 | -49.9 |
| Cc1ccccc1C(=O)N1CCC(C(=O)N2CCN(c3ncccn3)CC2)CC1 | 7.94 |
| CCOC(=O)c1oc2ccccc2c1NC(=O)c1cc(OC)cc(OC)c1 | 7.29 |
| COc1ccccc1CNS(=O)(=O)c1ccc(Cl)s1 | -6.4 |
| C=CCn1c(SCc2nc3c(c(=O)[nH]c(=O)n3CCCC)n2CCC)nnc1-c1ccccc1 | -60.5 |

| SMILES | hERG current change (%, negative = inhibition) at 10uM [%] |
| --- | --- |
| CSCCC(NC(=O)c1ccccc1Br)C(=O)N1CCN(C(C)=O)CC1 (centres unmarked) | 8.22 |
| CC(=O)Nc1ccc(C(=O)NCCN2CCOCC2)cc1 | 15.8 |
| CC(CCc1ccccc1)NCc1cccc2ccccc12.O=C(O)C(=O)O (centres unmarked) | -60.9 |
| Cc1csc(NC(=O)c2ccccc2C(=O)O)n1 | -0.365 |
| COc1ccc(C2CC(c3ccc(F)cc3)n3nc(NC(=O)c4ccco4)nc3N2)cc1 (centres unmarked) | -60.3 |
| CC1CCC(N2CCN(C(=O)c3ccccc3F)CC2)CC1.O=C(O)C(=O)O (centres unmarked) | -2.63 |
| O=C1Nc2cc(C(=O)NCC3CCCO3)ccc2S/C1=C/c1ccccc1F (centres unmarked) | -4.84 |
| CC1CN(c2nc3ccccn3c(=O)c2/C=C(\C#N)C(N)=O)CC(C)O1 (centres unmarked) | 21.1 |
| COc1ccc(Br)cc1CN1CCCC(C(=O)N2CCCCCC2)C1.O=C(O)C(=O)O (centres unmarked) | -62.4 |
| CC(C)(C)c1cc(=O)[nH]c(SCc2ccccc2)n1 | 17.3 |
| O=c1[nH]c(=O)n(CCc2ccccc2)c(O)c1C=NCCCn1ccnc1 | -2.66 |
| COc1cccc(C2CCCN2Cc2nc(-c3sccc3C)oc2C)c1 (centres unmarked) | 20.6 |
| C#CC[N+]1(CC#Cc2ccc(C)cc2)CCCCC1.[Br-] | 4.84 |
| COc1ccc(C(=O)NCCC2=CCCCC2)cc1OC1CCN(C(C)C)CC1 | -78.1 |
| CCOC(=O)c1cc(-c2ccccc2)nn1Cc1cc(C)no1 | -4.06 |
| O=C(NCCCN1CCC(Cc2ccccc2)CC1)c1ccc2nc(N3CCOCC3)sc2c1 | -66.2 |
| NC(=O)c1nnn(-c2nonc2N)c1-c1ccc([N+](=O)[O-])cc1 | 24.7 |
| CC1CCC2(CC1)NC(=O)N(NC(=O)c1cccs1)C2=O (centres unmarked) | 9.08 |
| CCOC(=O)CN1C(=O)S/C(=C/c2ccc(C)o2)C1=O | -72.7 |
| COc1ccc(OC)c(N(CC(=O)N2CCC(C)CC2)S(=O)(=O)c2ccccc2)c1 | -22.2 |
| CC(C(=O)NCc1ccccc1Cl)n1cc([N+](=O)[O-])cn1 (centres unmarked) | 4.65 |

| SMILES | hERG current change (%, negative = inhibition) at 10uM [%] |
| --- | --- |
| CCCN1CCC(NC(=O)C2CCCCC2C(=O)O)CC1 (centres unmarked) | -1.65 |
| Cc1sc2ncn(/N=C/c3ccco3)c(=O)c2c1C | -2.43 |
| O=C(CSc1nnc2ccc(-c3ccccn3)nn12)Nc1ccc(F)cc1F | -18 |
| Cc1nc2ncccn2c1-c1csc(NCc2ccco2)n1 | -51.8 |
| NC(=O)C1CC(=O)N(c2ccc(OCc3ccc([N+](=O)[O-])cc3)cc2)C1 (centres unmarked) | -30.8 |
| Cc1ccc(C(=O)N/C(=C\c2cccs2)C(=O)N2CCN(C)CC2)cc1C | -70.6 |
| Cc1ccc(S(=O)(=O)N2CCOCC2)cc1NC(=O)COC(=O)CCn1c(C)csc1=O | 2.85 |
| COc1ccc2cc(C#N)c(N3CCN(C(=O)c4ccccc4C)CC3)nc2c1 | -18.9 |
| Cl.c1ccc(N2CCN(c3nc(NCc4ccco4)c4ccccc4n3)CC2)cc1 | -73.6 |
| Cc1n[nH]c(C)c1N1C(=O)c2cccc3c(N4CCCCCC4)ccc(c23)C1=O | -21.5 |
| Cc1c(-n2c(SCC(C)C)nc3ccccc3c2=O)c(=O)n(-c2ccccc2)n1C | 0.437 |
| CN1c2ccccc2C(C)(C)C12C=Cc1cc(O)ccc1O2 (centres unmarked) | -5.61 |
| O=C1CC(N2CCN(c3ccc(F)cc3)CC2)C(=O)N1c1ccc(F)cc1 (centres unmarked) | 1.07 |
| Cc1cccc(N2CCN(Cc3nc(-c4ccc(F)cc4F)oc3C)CC2)n1 | -41.3 |
| COCCNC(=O)c1c(N)n(/N=C/c2ccc(F)cc2)c2nc3ccccc3nc12 | -0.595 |
| Cc1nc2ncnn2c(C)c1CCC(=O)N1CCc2ccccc2C1 | -63.4 |
| CCc1ccc2c(CN(C)Cc3ccccc3OC)cc(=O)oc2c1.O=C(O)C(=O)O | -21.3 |
| CC1CN(c2ccnc3cc(Cl)ccc23)CC(C)O1 (centres unmarked) | -39.7 |
| COc1ccccc1NC(=O)CC(c1ccc(OC(C)C)cc1)c1ccccc1OC (centres unmarked) | -1.62 |
| C#CCOCCOCCOCCNc1nc(N2CCN(C(=O)[C@H](C(C)C)n3cc(CCO)nn3)CC2)nc(N2CCN(C(=O)[C@H](C(C)C)n3cc(CCO)nn3)CC2)n1 | 2.97 |
